High-throughput results deposited in PubChem by National Center for Advancing Translational Sciences (NCATS).
Compounds with a hit are over-represented: about 4.8% of the library has one in this group of screens.
TGFb SMAD3 inh: inhibitors of TGF-b signaling; HepG2 CAGA-GFP TGF-b/SMAD3 reporter, GFP fluorescence, 18 h; TGF-beta stimulated, 500 pg/mL final; hit rate 1.2% among 410,000; Potency, µM (highest dose often 46.1 µM), hits mostly inhibitors; note: nearly all actives have a fitted effect of over 65% in size
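Cell-based qHTS in HEPG2 carrying a CAGA-GFP Smad reporter; compounds added before 500 pg/mL final TGF-beta, 18 h incubation at 37 degrees C, GFP fluorescence quantified per cell by imaging cytometry.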
DRD3 antagonist: antagonists of human D3 dopamine receptor; max response, negative = inhibition, %; P35462; hit rate 2.5% among 360,000; D3R cells, DiscoveRx beta-arrestin luminescence, antagonist mode; hits give low values; in the data active = max response below about -50%; inconclusive = no clear call, values can overlap the other calls
Target sequence (P35462 whole entry, looked up): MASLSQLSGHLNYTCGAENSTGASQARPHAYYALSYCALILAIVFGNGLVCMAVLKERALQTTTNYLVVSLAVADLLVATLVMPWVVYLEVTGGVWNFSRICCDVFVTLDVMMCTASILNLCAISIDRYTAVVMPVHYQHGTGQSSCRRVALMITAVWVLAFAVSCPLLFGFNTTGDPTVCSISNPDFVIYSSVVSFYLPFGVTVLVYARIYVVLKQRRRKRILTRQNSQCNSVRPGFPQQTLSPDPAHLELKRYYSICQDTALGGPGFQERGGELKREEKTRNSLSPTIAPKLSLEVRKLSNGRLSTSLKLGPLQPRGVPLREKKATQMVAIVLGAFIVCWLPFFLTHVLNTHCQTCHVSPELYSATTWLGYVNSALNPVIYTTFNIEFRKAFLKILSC
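Cells expressing the human receptor were seeded at 1500 cells/well, incubated overnight at 37 degrees C in 5% CO2, then exposed to library compounds with dopamine controls for 90 minutes at 37 degrees C before luminescent detection.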
DRD3 agonist: agonists of human D3 dopamine receptor; max activation, %; D3R DiscoveRx beta-arrestin cells, luminescence, 90 min; hit rate 0.58% among 410,000; AID 652048; in the data active = max activation above about 30%
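Cells at 1500/well, incubated overnight, then treated with pinned compounds (dopamine as control) for 90 min at 37 degrees C. DiscoveRx reagent added for 30 - 60 minutes at room temperature; luminescence read.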
ATXN2 expr inh: reduces ATXN2 reporter expression in HEK-293 cells; hit rate 0.72% among 360,000; AID 1745845; Potency, µM (doses to about 57 µM), hits mostly inhibitors; HEK-293 ATXN2-luciferase reporter, luminescence, 24 h; note: nearly all actives have a fitted effect of over 55% in size
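ATXN2-luciferase reporter cells (luciferase flanked by upstream and downstream ATXN2 gene portions) were treated 24 h at 37 °C with compounds at up to 57 uM. SteadyGlo luminescence gave expression; GF-AFC fluorescence gave viability.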
HepG2 viability: kills HepG2 cells in TGF-b inhibitor counter-screen; hit rate 0.76% among 410,000; Potency, µM (top dose mostly 46.1 µM), most hits filed as cytotoxic; AID 588856; HepG2 CAGA-GFP viability, ATP luminescence, 18 h
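CellTiter-Glo luminescence gave cytotoxicity after 18 hours at 37 degrees C. The cells were HepG2 CAGA-GFP in 1% FBS DMEM, stimulated with 500 pg/mL TGF-beta after compound addition. %Activity was normalised to no-cell wells (complete cell-killing) and DMSO (no toxicity), and curves were fitted and classified.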
S2 tox: cell viability loss in ATXN counter-screen; S2 cells (HEK-293 line with an ATXN2-luciferase reporter) viability, CellTiter-Fluor protease fluorescence, 24 h; Potency, µM (highest dose often 56.7 µM), usual class: cytotoxic; hit rate 0.49% among 400,000; note: nearly all actives have a fitted effect of over 40% in size
Hits are given with their value; – = inactive; ? = inconclusive; · = no result given; ! = not active in a repeat. Unless noted, calls come from the whole dose curve; as a rule, active = well fitted curve in the direction sought with a large enough effect; inconclusive = small, poorly fitted or top-dose-only effect, or another doubt; inactive = no such curve, though single readings can be large; an effect the other way counts as inactive or inconclusive.

SMILES	TGFb SMAD3 inh	DRD3 antagonist	DRD3 agonist	ATXN2 expr inh	HepG2 viability	S2 tox
COc1cc(C=O)ccc1OCCCOc1ccccc1C(=O)O	?	-55	–	–	–	–
COc1ccc(Nc2nnc(-c3ccc(C)c(S(=O)(=O)N4CCN(C)CC4)c3)c3ccccc23)cc1	14µM	·	–	?	–	?
Cc1cc(CNC(=O)c2cnn(-c3nccc(-c4cc(C)sc4C)n3)c2C2CC2)on1	·	·	·	·	·	–
c1ccc(CCNCCCOc2cccc3ccccc23)cc1	?	-67	–	?	–	?
COc1ccc(Nc2ncnc3c2cnn3-c2ccc(C)cc2)cc1Cl	–	·	–	–	–	–
C=C1CCC[C@]2(C)C[C@H]3OC(=O)C(CN[C@@H](C)c4ccccc4)[C@H]3CC12 (some centres not stated)	–	–	–	–	–	?
COc1ccc2c(c1)OC(C)CN(CC(=O)NCc1cn[nH]c1-c1ccc(F)cc1)C2 (configuration not stated)	·	·	·	·	·	–
Cc1cc(C(=O)Nc2cccc(-c3nc(CNC(=O)c4ccccc4C(F)(F)F)c(C)o3)c2)c(C)o1	·	·	·	·	·	–
CC(=O)Nc1ccc(OCc2cn(CC(=O)c3ccc(O)cc3)nn2)cc1	–	-113.9	–	–	–	–
COc1cc(NC(=O)c2nnn(CC(=O)Nc3ccccc3)c2N)cc(OC)c1	–	·	–	·	–	·
O=C(O)C1CCN(Cc2cnn(-c3ccccc3)c2-n2cccc2)CC1	–	–	–	–	–	–
O=[N+]([O-])c1cccc(C2NCC(c3ccccc3Cl)c3c2[nH]c2ccccc32)c1 (configuration not stated)	?	-64	–	–	–	?
COc1cccc(N2CCN(Cc3ncc(-c4ccccc4)o3)CC2)c1	–	-56	–	–	–	–
CNc1nc(-c2ccc3c(N)n[nH]c3c2)cc(N2C[C@@H](C(=O)NC3CCCCC3)CC[C@@H]2C)n1	·	·	·	–	·	·
Brc1ccccc1OCCN1CCCC1	–	-62	–	–	–	–
Cc1cc2nccc(/C=C/c3ccc(N(C)C)cc3)c2cc1C	–	·	·	·	–	·
O=C(COc1ccccc1C(=O)OCC(=O)Nc1cccc2ccccc12)Nc1ccc(Br)cc1	–	·	·	·	–	·
COC(=O)C1CCN(Cc2ccc(OCCCN3CCN(c4ccc([N+](=O)[O-])cc4)CC3)cc2)CC1	–	-52	–	·	–	–
CC(=O)c1cccc(NC(=O)c2ccc(CN3CCc4ccccc4C3)cc2)c1	?	-89	–	?	–	–
Cc1ccc(Nc2nnc(-c3ccc(C)c(S(N)(=O)=O)c3)c3ccccc23)cc1	10µM	·	–	–	–	–
CC1=C/C(=C(\c2cc(C)c(O)c(Br)c2)c2ccccc2S(=O)(=O)O)C=C(Br)C1=O	–	-51.7	–	?	–	11.2µM
CC(C(=O)c1ccccc1)[n+]1cccc(Cl)c1 (configuration not stated)	–	·	·	·	–	·
CCc1nc(NCc2ccc3c(c2)OCO3)c2oc3ccccc3c2n1	–	-65.8	–	–	–	–
Cc1cc(C(=O)NCc2nnc3n2CCN(Cc2ccc(F)cc2F)CC3)c(C)o1	·	·	·	·	·	–
CNC[C@H](O)[C@@H](O)[C@H](O)[C@H](O)CO	·	·	–	–	·	–
SMILES	TGFb SMAD3 inh	DRD3 antagonist	DRD3 agonist	ATXN2 expr inh	HepG2 viability	S2 tox
COc1ccc(C(c2nnnn2-c2ccc3c(c2)OCCO3)N2CCN(C/C=C/c3ccccc3)CC2)cc1 (configuration not stated)	?	-76	–	–	–	–
O=C(NCCN1CCOCC1)c1ccc(Cl)c(S(=O)(=O)N2CCCC2)c1	–	–	–	–	–	–
Cc1cc(C)cc(NC(=O)CN2CCN(c3ccccc3)CC2)c1	–	–	–	·	–	?
CC12CCC(=O)C=C1CCC1C2C(O)CC2(C)C(c3csc(N)n3)CCC12 (configuration not stated)	–	–	–	?	–	–
CCOC(=O)/C(=C\c1ccccc1)C(=O)c1cc(C(C)=O)c(Nc2ccccc2)s1	–	?	–	11µM	3.2µM	20µM
CCC(C)NC(=O)c1cc(C)no1 (configuration not stated)	–	-64	–	–	–	–
CCOc1ccc(NC(=O)CC2C(=O)N(c3cccc(C)c3)C(=O)N2Cc2cccs2)cc1 (configuration not stated)	–	·	–	·	–	·
Cc1cccc(C(=O)O[C@@H]2[C@H](Cc3ccccc3)NS(=O)(=O)[C@H]3C[C@@H]4C=C[C@]23O4)c1	?	–	52	–	–	–
CC(C)C[C@@H](CN=[N+]=[N-])N1CCN(CCc2ccccc2)CCC1=O	–	·	·	·	–	·
CCn1cc([N+](=O)[O-])c(C(=O)N2N=C(c3ccc4ccccc4c3)CC2c2ccccc2O)n1 (configuration not stated)	14µM	?	–	?	–	?
O=C1c2ccccc2-c2onc3ccc(NCc4ccco4)c1c23	–	–	–	?	–	14µM
C#CCNC(=O)C1=C[C@@H](c2ccc(Br)cc2)[C@H](CCCO)[C@@H](OCC)O1	–	–	–	–	–	–
Cc1c(N2C(=O)CS/C2=N\N=C\c2ccccc2O)c(=O)n(-c2ccccc2)n1C	–	–	39	–	–	–
O=C(COc1ccccc1C(=O)Nc1ccccc1)Nc1ccccc1F	–	·	·	·	–	·
Cn1cnc2c1c(=O)[nH]c(=O)n2C	·	·	–	31µM!	·	–
CCOC(=O)/C(C#N)=C\c1cccnc1	–	–	–	–	–	–
Cc1nc(NCC(=O)c2c[nH]c3ccccc23)sc1C	?	·	·	·	–	·
Cc1cc2nc(N3C(=O)CNC3=S)sc2cc1C	?	-67	–	?	–	?
Cc1ccc(C)c(NC(=O)C(=O)NCCc2csc3nc(-c4ccccc4C)nn23)c1	–	·	–	–	–	–
COc1cc(/C=C2/N=C(C3CCCCC3)OC2=O)cc(OC)c1OC	?	-69	–	–	–	–
CN(CC(=O)N1CCOCC1)Cc1c(Cl)cccc1NC(=O)c1ccccc1	·	·	–	·	·	–
O=S1(=O)c2ccccc2N(Cc2ccc(Cl)cc2F)c2ccccc21	–	·	–	–	–	–
Cc1nn(C(C)(C)C)c(OC(=O)c2cccs2)c1Sc1ccccc1	–	-53	–	–	–	–
Clc1ccc(C2=NNC(=NCc3ccc4c(c3)OCO4)SC2)cc1	15.8µM	–	–	–	–	?
CCSc1nnc(C)n1-c1ccc(C(=O)O)cc1	–	-56.4	–	–	–	–
Cc1ccccc1NCc1nc2ccccc2n1CCOc1ccccc1	14.1µM	·	–	–	–	?
